Activity calls are given as the source filed them. No rule for the calls is given here.
System: Aerobactin synthetase IucA (Klebsiella pneumoniae hvKP1)
Assay: IucA enzyme inhibition, primary screen, biochemical, Spectrum library (AID 1346200);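 also: 100% = wells without compound and 0% = wells lacking enzyme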
Conditions: malachite green pyrophosphate, A620, at 8 µM, active compounds read low

For `C#CCCCCCCCCCCCC(O)CC(O)CO` (stereo not given), which activity remaining is on record?
The activity remaining was 98.4% (inactive).

For `COC(=O)C[C@@H]1C2(C)C(=O)[C@@H](CC3=C4CC(=O)O[C@@H](c5ccoc5)[C@]4(C)CCC32)[C@H](OC(C)=O)C1(C)C` (stereo not given in full), which activity remaining is on record?
The activity remaining was 112% (inactive).

With `C=C1C2=CC(=O)O[C@@H](c3ccoc3)[C@]2(C)CCC1[C@@]1(C)C=CC(=O)C(C)(C)[C@@H]1CC(=O)OC` (stereo not given in full) as the molecule, how does the activity remaining read?
The activity remaining was 100% (inactive).

How did the activity remaining turn out when `CC(=O)Oc1ccc2c(c1)CCC1C2CC[C@@]2(C)C1C[C@@H](OC(C)=O)[C@@H]2OC(C)=O` (stereo not given in full) was run?
The activity remaining was 97.3% (inactive).

For `CC(CCC(=O)O)[C@H]1CCC2C3C(C[C@H](O)[C@@]21C)[C@@]1(C)CC[C@@H](O)C[C@H]1C[C@H]3O` (stereo not given in full), which activity remaining is on record?
Its activity remaining is 99.6% (inactive).

`CN(Cc1cc(Br)cc(Br)c1N)C1CCCCC1` was tested. Which activity remaining did it give?
Its activity remaining is 112% (inactive).

How did the activity remaining turn out when `CC(N)CCCC(C)(C)O` (stereo not given) was run?
Its activity remaining is 123% (inactive).

For `Cc1cc(C2CCCCC2)n(O)c(=O)c1`, which activity remaining is on record?
The activity remaining was 95.7% (inactive).

For `CC(=O)OCC(=O)[C@H]1CCC2C3CCC4=CC(=O)CC[C@]4(C)C3CC[C@@]21C` (stereo not given in full), which activity remaining is on record?
Its activity remaining is 111% (inactive).

With `Nc1ncnc2c1ncn2[C@@H]1O[C@H](CO)[C@@H](O)[C@@H]1O` as the molecule, how does the activity remaining read?
Its activity remaining is 107% (inactive).

How did the activity remaining turn out when `Cc1ncc([N+](=O)[O-])n1CC(C)O` (stereo not given) was run?
Its activity remaining is 112% (inactive).

For `CC1=C(CCC(=O)O)c2cc3nc(cc4[nH]c(cc5[nH]c(cc1n2)c(C)c5C(C)O)c(C)c4C(C)O)C(C)=C3CCC(=O)O` (stereo not given), which activity remaining is on record?
Its activity remaining is 107% (inactive).

With `CC(=O)Oc1ccc(O)cc1` as the molecule, how does the activity remaining read?
Its activity remaining is 122% (inactive).

With `O=C1OC(c2ccc(O)cc2)(c2ccc(O)cc2)c2ccccc21` as the molecule, how does the activity remaining read?
The activity remaining was 115% (inactive).

For `COc1cc2c3cc1Oc1cc(ccc1O)C[C@@H]1c4c(cc(OC)c(O)c4Oc4ccc(cc4)C[C@@H]3N(C)CC2)CC[N+]1(C)C`, which activity remaining is on record?
The activity remaining was 99.6% (inactive).

With `Cc1noc(NS(=O)(=O)c2ccc(N)cc2)c1C` as the molecule, how does the activity remaining read?
The activity remaining was 117% (inactive).

For `C#CCCCCCCCCCCCc1ccco1`, which activity remaining is on record?
Its activity remaining is 113% (inactive).

For `CC(=O)OC1CCC23CC1(C)CCC2C(C)(C)CC3OC(C)=O` (stereo not given), which activity remaining is on record?
The activity remaining was 105% (inactive).

`Cc1c(NC(C)C)c(=O)n(-c2ccccc2)n1C` was tested. Which activity remaining did it give?
The activity remaining was 105% (inactive).

`COc1c2occc2cc2ccc(=O)oc12` was tested. Which activity remaining did it give?
Its activity remaining is 124% (inactive).

With `C=CCCCCCCCCCCCc1ccco1` as the molecule, how does the activity remaining read?
Its activity remaining is 99.3% (inactive).

`NC(N)=NS(=O)(=O)c1ccc(N)cc1` was tested. Which activity remaining did it give?
Its activity remaining is 98.6% (inactive).

`CC(=O)Oc1cccc(O)c1` was tested. Which activity remaining did it give?
The activity remaining was 114% (inactive).

`COC1CC(O[C@H]2CC[C@]3(C=O)C4CC[C@]5(C)C(C6=CC(=O)OC6)CC[C@]5(O)C4CC[C@]3(O)C2)OC(C)C1O` (stereo not given in full) was tested. Which activity remaining did it give?
The activity remaining was 117% (inactive).

With `COC(=O)C[C@H]1C2(C)CC34OC5(C)O[C@@]6([C@H](OC)C(OC(=O)C(C)C)[C@]7(C)C(/C(=C(/OC)C(C)C)C(=O)O[C@H]7c7ccoc7)[C@@]6(O5)[C@H](OC)[C@@]3(OC)C2OC(C)=O)[C@]14C` (stereo not given in full) as the molecule, how does the activity remaining read?
The activity remaining was 119% (inactive).

For `COc1cc(OC)c2ccc(=O)oc2c1`, which activity remaining is on record?
The activity remaining was 112% (inactive).

`CN(Cc1cnc2nc(N)nc(N)c2n1)c1ccc(C(=O)NC(CCC(=O)O)C(=O)O)cc1` (stereo not given) was tested. Which activity remaining did it give?
Its activity remaining is 121% (inactive).

For `CCCCCCOc1ccccc1C(N)=O`, which activity remaining is on record?
The activity remaining was 96.8% (inactive).

With `CC(=O)O[C@H]1CC2CCC3C(CC[C@@]4(C)C3C[C@H]([N+]3(C)CCCCC3)[C@@H]4OC(C)=O)[C@@]2(C)C[C@@H]1[N+]1(C)CCCCC1` (stereo not given in full) as the molecule, how does the activity remaining read?
Its activity remaining is 124% (inactive).

How did the activity remaining turn out when `CCCCCCCCCCCCCCCCOP(=O)([O-])OCC[N+](C)(C)C` was run?
Its activity remaining is 128% (inactive).

How did the activity remaining turn out when `C[C@@H]1CC2C3C[C@H](F)C4=CC(=O)C=C[C@]4(C)[C@@]3(F)[C@@H](O)C[C@]2(C)[C@@]1(O)C(=O)COC(=O)C(C)(C)C` (stereo not given in full) was run?
Its activity remaining is 98.9% (inactive).

With `CC(=O)Nc1ccc(O)cc1` as the molecule, how does the activity remaining read?
The activity remaining was 90% (inactive).

How did the activity remaining turn out when `CC(=O)O[C@H]1C(=O)[C@@]2(C)C([C@H](OC(=O)c3ccccc3)[C@]3(O)C[C@H](OC(=O)[C@H](O)[C@@H](NC(=O)c4ccccc4)c4ccccc4)C(C)=C1C3(C)C)[C@]1(OC(C)=O)CO[C@@H]1C[C@@H]2O` (stereo not given in full) was run?
The activity remaining was 90.9% (inactive).

How did the activity remaining turn out when `COC(=O)c1c(OC)cc2c(c1C)Oc1c(Cl)c(O)c(Cl)c(C)c1C(=O)O2` was run?
Its activity remaining is 116% (inactive).

How did the activity remaining turn out when `CC(C)c1c(O)ccc2c1CCC1[C@@](C)(CO)CCC[C@]21C` (stereo not given in full) was run?
Its activity remaining is 101% (inactive).

For `CC(C)=CCC[C@](C)(O)C1CC=C(C)CC1` (stereo not given in full), which activity remaining is on record?
Its activity remaining is 118% (inactive).

For `C=CCSSSCC=C`, which activity remaining is on record?
The activity remaining was 91.6% (inactive).

`Nc1ccc(S(=O)(=O)NC(=O)c2ccccc2)cc1` was tested. Which activity remaining did it give?
The activity remaining was 109% (inactive).

With `COc1ccc2c(=O)c(CC(=O)O)coc2c1` as the molecule, how does the activity remaining read?
Its activity remaining is 117% (inactive).

How did the activity remaining turn out when `COC(=O)C1=C(C)NC(C)=C(C(=O)OCC(C)C)C1c1ccccc1[N+](=O)[O-]` (stereo not given) was run?
Its activity remaining is 118% (inactive).

From PubChem BioAssay
